TMEM16A inh = inhibitors of mouse TMEM16A calcium-activated chloride channel; Q8BHY3; HEK293 TMEM16A/YFP iodide influx fluorescence, ionomycin; normalized B-score (activity score, 25-100; higher = stronger inhibition) at 10 µM; 310,000 tested, 1.2% active;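 active means ratio plate-corrected score three or more library SD toward inhibition, starting fluorescence score within five deviations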;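 further: score derived from kinetic fluorescence span divided by baseline fluorescence per well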
Target sequence (Q8BHY3 whole entry, looked up): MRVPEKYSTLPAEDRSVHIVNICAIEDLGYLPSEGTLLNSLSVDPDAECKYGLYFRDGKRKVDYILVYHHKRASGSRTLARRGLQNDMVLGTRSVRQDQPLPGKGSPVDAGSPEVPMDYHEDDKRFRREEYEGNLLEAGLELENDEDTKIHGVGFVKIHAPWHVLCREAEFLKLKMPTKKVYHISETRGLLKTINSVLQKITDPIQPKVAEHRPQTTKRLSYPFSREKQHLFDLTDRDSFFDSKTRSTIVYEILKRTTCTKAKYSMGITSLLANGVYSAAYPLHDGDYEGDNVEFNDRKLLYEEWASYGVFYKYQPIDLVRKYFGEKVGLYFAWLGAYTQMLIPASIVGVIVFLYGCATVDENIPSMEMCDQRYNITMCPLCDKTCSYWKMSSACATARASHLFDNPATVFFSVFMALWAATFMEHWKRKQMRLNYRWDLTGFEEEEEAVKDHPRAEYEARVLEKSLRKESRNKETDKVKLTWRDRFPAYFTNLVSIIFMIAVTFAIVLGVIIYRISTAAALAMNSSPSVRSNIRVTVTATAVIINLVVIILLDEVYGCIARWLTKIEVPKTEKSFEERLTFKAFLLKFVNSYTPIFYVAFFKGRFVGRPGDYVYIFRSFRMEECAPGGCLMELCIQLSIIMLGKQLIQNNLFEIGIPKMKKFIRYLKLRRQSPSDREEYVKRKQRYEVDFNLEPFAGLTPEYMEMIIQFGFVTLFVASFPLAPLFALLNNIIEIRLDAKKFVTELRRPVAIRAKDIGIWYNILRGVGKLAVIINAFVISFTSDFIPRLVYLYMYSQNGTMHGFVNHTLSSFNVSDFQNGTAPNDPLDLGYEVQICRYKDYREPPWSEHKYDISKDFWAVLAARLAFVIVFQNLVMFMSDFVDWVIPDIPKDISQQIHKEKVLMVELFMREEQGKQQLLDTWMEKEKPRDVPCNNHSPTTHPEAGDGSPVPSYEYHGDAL
CHT block = inhibitors of human choline transporter CHT; Q9GZV3; B-score at 10 µM; CHT-expressing cells, membrane potential dye, choline response; hits give low values; 310,000 tested, 0.86% active; AID 488975;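 active means B-score over 3 SD under the library average, and starting fluorescence ratio not unusually high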;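 further: choline stimulus applied at its EC90 after an EC20 pre-addition; B-score computed on integrated fluorescence ratio after choline addition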
ANO1 activ = activates or potentiates the mouse TMEM16A chloride channel | Q8BHY3 | HEK293 TMEM16A/YFP-H148Q/I152L, iodide quench fluorescence; hits give low values | B-score at 10 µM | 340,000 tested, 0.3% active;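 active means fluorescence-ratio B-score plate-corrected deviation score at least 3 library SD below zero, with starting fluorescence score within 5 deviations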;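 further: channel opened by trigger with iodide after compound preincubation; score built on the fluorescence ratio of max minus min over baseline; more negative score means more quench and so TMEM16A activation or potentiation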
CHT allo act = human CHT allosteric activation | Q9GZV3 | CHT-expressing cells, membrane potential dye, choline EC20; hits give high values; LV-AA mutant CHT in HEK293 cells | B-score at 10 µM | 310,000 tested, 0.49% active;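 active means initial fluorescence not abnormally high and integrated response B-score, plate-corrected, over 3 SD above library mean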
CHT inh conf = human CHT inhibition, confirmatory screen. CHT-expressing cells, choline membrane potential dye; LV-to-AA substituted CHT, HEK293 cells. CHT activity remaining % of control (hits give low values), % at 10 µM. shares compounds with CHT block. 2,400 tested, 70% active. AID 493221;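 active means choline transporter activity left, mean of duplicates at 10 µM, below buffer-only control mean minus 3 SD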;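 further: depolarization triggered by choline at its EC90 following an EC20 pre-addition; 0% = hemicholinium-3 full block and 100% = buffer-only control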
HEK293 MPD ctr = counter-screen for CHT inhibitors: effect in parental HEK293 cells; 2,400 tested, 4% active; membrane potential dye, choline response; active = decrease or increase beyond buffer ±3SD; shares compounds with CHT block; membrane potential ratio readout (active if shifted either direction beyond buffer ±3SD; no single direction) at 10 µM;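 further: parental cells lack the transporter so any hit is non-specific; ratio is peak minus trough fluorescence over baseline after EC90 choline challenge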
* = called active by the depositor. An excerpt weighted towards active compounds, which were near 2.4% of everything screened.

Screening NC(=O)c1ccc(NCCc2ccccc2)c([N+](=O)[O-])c1 returned TMEM16A inh inactive, CHT block -5*, ANO1 activ inactive, CHT allo act inactive, CHT inh conf inactive and HEK293 MPD ctr inactive.
COc1ccccc1C1C(C(=O)c2cc3ccccc3o2)=C(O)C(=O)N1c1cc(C)on1 (stereo not given) was read as TMEM16A inh inactive, CHT block inactive, ANO1 activ inactive and CHT allo act inactive.
`CCOc1ccc(NC(=O)COn2nnc3ccc(S(=O)(=O)N4CCOCC4)cc32)cc1` gave TMEM16A inh inactive, CHT block inactive, ANO1 activ inactive and CHT allo act inactive.
Screening Cc1ccccc1NC(=O)c1cccc(S(=O)(=O)Oc2ccc([N+](=O)[O-])cc2)c1 returned TMEM16A inh inactive, CHT block -5.7*, ANO1 activ inactive, CHT allo act inactive, CHT inh conf inactive and HEK293 MPD ctr inactive.
Screening COc1ccc(OCC(=O)N/N=C/C=C/c2ccccc2)cc1 returned TMEM16A inh inactive, CHT block -7.9*, ANO1 activ inactive, CHT allo act inactive, CHT inh conf 69%* and HEK293 MPD ctr inactive.
Cc1ccc(NC(=O)COC(=O)c2ccc(OC(F)F)cc2)cc1S(=O)(=O)N1CCCCC1 was read as ANO1 activ inactive.
`O=S(=O)(c1ccccc1)c1nc(-c2ccco2)oc1NCCCn1ccnc1` gave TMEM16A inh inactive, CHT block inactive, ANO1 activ inactive and CHT allo act inactive.
Screening COc1ccc(/C(O)=C2/C(=O)C(=O)N(c3ccccn3)C2c2ccc(C(C)C)cc2)cc1 (stereo not given) returned ANO1 activ inactive.
For CCCCCc1cc(=O)oc2c(C(CCN(CC)CC)c3cc(OC)c(OC)c(OC)c3)c(OC)cc(OC)c12 (stereo not given) the results were TMEM16A inh inactive, CHT block -5.8*, ANO1 activ inactive, CHT allo act inactive, CHT inh conf 51%* and HEK293 MPD ctr inactive.
For Cc1cc(C(=O)Nc2ccc(N3CCOCC3)c(Cl)c2)c(C)o1 the results were TMEM16A inh inactive, CHT block inactive, ANO1 activ inactive and CHT allo act inactive.
For CN(CC(=O)NCc1cccnc1)S(=O)(=O)c1ccccc1 the results were TMEM16A inh inactive, CHT block inactive, ANO1 activ inactive and CHT allo act inactive.
Screening O=S(=O)(Cc1ccccc1Cl)N1CCCCC1 returned TMEM16A inh inactive, CHT block inactive, ANO1 activ inactive and CHT allo act inactive.
Screening Cc1ccc(Cn2nc(C)c(NC(=O)CCCn3nc(C)c([N+](=O)[O-])c3C)c2C)cc1 returned TMEM16A inh inactive, CHT block inactive, ANO1 activ inactive and CHT allo act inactive.
O=C(Cc1ccc(F)cc1)c1ccc(O)cc1O was read as TMEM16A inh inactive, CHT block inactive, ANO1 activ inactive and CHT allo act inactive.
`CCOc1ccc(NC(=O)NC(C)CC)cc1` (stereo not given) gave TMEM16A inh inactive, CHT block inactive, ANO1 activ inactive and CHT allo act inactive.
Screening CCOC(=O)c1cnc2c(Cl)cccc2c1NCCN1CCOCC1 returned TMEM16A inh inactive, CHT block -5.8*, ANO1 activ inactive, CHT allo act inactive, CHT inh conf inactive and HEK293 MPD ctr 2.8*.
`COc1ccc(CNC(=O)CCNS(=O)(=O)c2ccc(Br)s2)cc1` gave TMEM16A inh inactive, CHT block inactive, ANO1 activ inactive and CHT allo act inactive.
`Cc1ccc(C)c(NCC(=O)NNC(=S)Nc2ccccc2)c1` gave TMEM16A inh inactive, CHT block -6.2*, ANO1 activ inactive, CHT allo act inactive, CHT inh conf 67%* and HEK293 MPD ctr inactive.
CCCC[C@@H]1CNC(=O)C(=O)N1CCCc1cc(OC)c(OC)c(OC)c1 was read as TMEM16A inh inactive, CHT block inactive, ANO1 activ inactive and CHT allo act inactive.
For Cc1cccc(C(=O)NNC(=S)NC(=O)c2cccs2)c1 the results were TMEM16A inh inactive, CHT block -7.5*, ANO1 activ inactive, CHT allo act inactive, CHT inh conf 29%* and HEK293 MPD ctr inactive.
Cc1ccccc1Cn1c(C)nc2ccccc21 was read as TMEM16A inh inactive, CHT block inactive, ANO1 activ inactive and CHT allo act inactive.
`Cc1ccc(S(=O)(=O)Nc2ccc(C(=O)N3CCCC3)cc2)cc1` gave TMEM16A inh inactive, CHT block inactive, ANO1 activ inactive and CHT allo act inactive.
CN(C(=O)CSc1nnc(C(F)(F)F)n1N)C1CCS(=O)(=O)C1 (stereo not given) was read as TMEM16A inh inactive, CHT block inactive, ANO1 activ inactive and CHT allo act inactive.
Screening O=C(NNS(=O)(=O)c1ccccc1[N+](=O)[O-])c1cc2ccccc2cc1O returned TMEM16A inh inactive, CHT block -7.3*, ANO1 activ inactive, CHT allo act inactive, CHT inh conf 62%* and HEK293 MPD ctr inactive.
Screening Cc1nc(SCC(N)=O)[nH]c(=O)c1Cc1ccc(OC(C)C)cc1 returned TMEM16A inh inactive, CHT block -6.1*, ANO1 activ inactive, CHT allo act inactive, CHT inh conf inactive and HEK293 MPD ctr inactive.
COC(=O)c1sc(NC(=O)c2ccc([N+](=O)[O-])o2)c(C#N)c1C was read as TMEM16A inh inactive, CHT block -8*, ANO1 activ inactive, CHT allo act inactive, CHT inh conf 62%* and HEK293 MPD ctr 2.5*.
O=C(NCCCn1ccnc1)c1cnn2c1NC(c1ccccc1)CC2C(F)(F)F (stereo not given) was read as TMEM16A inh inactive, CHT block -14*, ANO1 activ inactive, CHT allo act inactive, CHT inh conf 9.0%* and HEK293 MPD ctr inactive.
`CC1Cc2nc(SCC(=O)Nc3nc4ccccc4s3)n(C)c(=O)c2S1` (stereo not given) gave TMEM16A inh inactive, CHT block -5.1*, ANO1 activ inactive, CHT allo act inactive, CHT inh conf inactive and HEK293 MPD ctr inactive.
For Cc1cccc(C(=O)NNC(=O)c2ccc(O)cc2)c1 the results were TMEM16A inh inactive, CHT block inactive, ANO1 activ inactive and CHT allo act inactive.
For COc1ccccc1-c1ccc(SCC(=O)N2CCOCC2)nn1 the results were TMEM16A inh inactive, CHT block inactive, ANO1 activ inactive and CHT allo act inactive.

High-throughput results: PubChem, Johns Hopkins Ion Channel Center
